# Assay results taken from PubChem BioAssay (NCATS).
# Entries with a potency or affinity are not part of this list. Values without a mark were called inactive. The rule behind the calls is not given here.
# Conditions: Ebola virus entry assay, green fluorescence channel
# Note: 0% is about no effect.
row,SMILES,efficacy
1,CC(C)(C)NCC(O)c1cc(Cl)c(N)c(C(F)(F)F)c1 (stereo not given),12.5%
2,CNC[C@H](O)c1cccc(O)c1,-23.9%
3,NC[C@H]1O[C@H](O[C@H]2[C@H](O[C@@H]3O[C@H](CO)[C@@H](O)[C@H]3O)C(O)[C@H](N)C[C@@H]2N)[C@H](N)[C@@H](O)[C@@H]1O (stereo not given in full),-16%
4,CC1(C)O[C@H]2CC(=O)OC[C@]23[C@H]2CC[C@@]4(C)[C@H](c5ccoc5)OC(=O)[C@H]5O[C@]54[C@]2(C)C(=O)C[C@@H]13,-20.6%
5,Cc1ncc([N+](=O)[O-])n1CC(O)CCl (stereo not given),-16.3%
6,CC(C)CCOC(=O)c1ccc(N(C)C)cc1,-19.6%
7,CC(=O)[C@H]1CC[C@H]2[C@@H]3C=CC4=CC(=O)CC[C@@]4(C)[C@@H]3CC[C@]12C,16%
8,CCn1cc(C(=O)O)c(=O)c2cnc(N3CCNCC3)nc21,-36.7%
9,CC1c2ccccc2CN1NC(=O)c1ccc(Cl)c(S(N)(=O)=O)c1 (stereo not given),14.8%
10,O=C1c2ccccc2C(=O)c2c1ccc(O)c2O,-18.6%
11,COc1ccc(C(=O)CC(=O)c2ccc(C(C)(C)C)cc2)cc1,-14.9%
12,COc1cc(C(=O)OC(COCCC(C)C)CN2CCOCC2)cc(OC)c1OC (stereo not given),27.7%
13,O=C(NCN1CCOCC1)c1cnccn1,22.2%
14,Nc1ccc([As](=O)(O)O)cc1,-24.9%
15,CC(C)(Oc1ccc(Cl)cc1)C(=O)OCCCOC(=O)C(C)(C)Oc1ccc(Cl)cc1,-14%
16,O=C(OCc1ccccc1)c1ccccc1,-23.2%
17,CC(C)(C)CC(C)(C)c1ccc(OCCOCC[N+](C)(C)Cc2ccccc2)cc1,-219%
18,Nc1ccc(S(=O)(=O)NC(=O)c2ccccc2)cc1,-38.1%
19,CN(c1nccc(=O)[nH]1)C1CCN(c2nc3ccccc3n2Cc2ccc(F)cc2)CC1,66.4%
20,Cc1ncc([N+](=O)[O-])n1CC(C)O (stereo not given),-13.9%
